LASV entry inh: Lassa virus entry inhibition. Lassa virus pseudotype entry inhibition, cell reporter. Potency, µM (highest dose often 37.9 µM), for the others: at the highest dose activity change, negative = inhibition, usual class: inhibitors. 300,000 compounds, 1.2% hits; calls by dose curve; tested in HEK293 cells; also: potency is read from the fitted curve at half-maximal effect; nearly all actives have a fitted effect of over 50% in size
FMDV inh: antivirals against foot and mouth disease virus. 410,000 compounds, 1.2% hits. Potency, µM (titrated, usually from 57.9 µM), for inactives: at the top dose activity change, negative = inhibition, usual class: inhibitors. FMDV antiviral cell-based qHTS; calls by dose curve; tested in HEK293T cells; also: read-out not given here; potency is read from the fitted curve at half-maximal effect; nearly all actives have a fitted effect of over 45% in size
MARV entry inh: blocks Marburg virus binding to or entry into cells | Marburg virus pseudotyped entry inhibition, cell reporter | Potency, µM (doses to about 37.8 µM), for inactives: at the top dose activity change, negative = inhibition, usual class: inhibitors | 300,000 compounds, 1.8% hits | AID 540276; calls by dose curve; tested in HEK293 cells; also: potency is read from the fitted curve at half-maximal effect
HCMV inh: human cytomegalovirus inhibition; AID 1259415; activity change, negative = inhibition, % at 57.5 µM; HFF cells, HCMV-luciferase reporter, 72 h; stronger effect = lower value; 410,000 compounds, 4.5% hits; in the data active = activity change below about -60%; inconclusive = no clear call, values can overlap the other calls; inactive = above about -39%
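Luciferase read-out from HCMV-luciferase-infected HFFs (MOI 1 PFU/cell) 72 h post infection at 37C; compounds added after 16 h cell attachment; activity normalized between buffer-only basal and Salinomycin (10uM) inhibitor controls.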
* marks the source's active call; other numbers are inactive results; ? = inconclusive; · = no result shown; ! = a repeat was not active; [ ] = dose if it differs, or a comment. A selection: hits, their analogues and other compounds. The true share with any hit is near 6.2%. % is scaled to controls: 0 for no effect and ±100 for the full control effect.

SMILES	LASV entry inh	FMDV inh	MARV entry inh	HCMV inh
CC(=O)NC(=S)NNC(=O)CCc1ccccc1	·	-4%	·	-15
CCN(CC)CCn1c2ccccc2c2cnc(N=CN(C)C)c(C#N)c21	?	-9%	?	-94*
Cc1ccc(NC(=O)[C@@H](c2ccccc2)N2Cc3ccccc3C2=O)cc1	-4%[46.1 µM]	12%	-4%[46.1 µM]	-7
COc1ccccc1-c1cc(C(F)(F)F)nc(S(=O)(=O)CCCC(=O)N2CCOCC2)n1	13µM*	22µM*	11µM*!	-104*
O=S(Cc1ccc(Br)cc1)Cc1nnc(SCc2ccc(Cl)cc2)n1-c1ccccc1 (stereo not given)	13µM*	0%	?	-66*
O=C(CCl)N1CCN(S(=O)(=O)Cc2ccccc2)CC1	·	28µM*	·	-76*
O=C(CSc1c2c(nc3ccc(Cl)cc13)CCCC2)N1CCCCC1	-16%[46.1 µM]	?	6%[46.1 µM]	1
CCOC(=O)CSC1=C(C#N)C(c2ccc(C)o2)CC(=O)N1 (stereo not given)	·	-29%	·	-84*
CCOC(=O)N1CCC(NC(=O)C2CCN(c3nc(-c4ccc(OC)cc4)no3)CC2)CC1	-7%	?	-22%	-65*
CCOc1ccc(-n2c(-c3ccccc3)c[n+]3c2CCCCC3)cc1	·	?	·	-100*
O=C(c1ccc(Cl)c([N+](=O)[O-])c1)N(Cc1ccccc1)C1CCS(=O)(=O)C1 (stereo not given)	-1%	-3%	-1%	?
COc1ccc(/C=N/Nc2snc(SC)c2C#N)cc1OC	6.3µM*	-2%	?	82
C#CC(c1ccccc1)(c1ccccc1)n1ccnc1	·	-24%	·	?
O=C1C=CN(S(=O)(=O)c2ccc(F)cc2)C(c2cccs2)C1 (stereo not given)	·	·	·	-3
COc1ccc(CC(=O)Nc2nc(OCCN3CCCC3=O)cnc2-c2cccc(C(F)(F)F)c2)cc1	·	-13%	·	19
Cc1ccc2c(=O)cc(C(=O)Nc3ccc(S(=O)(=O)Nc4onc(C)c4C)cc3)oc2c1C	2%[46.1 µM]	-6%	3%[46.1 µM]	2
Cc1cc(C)cc(CC(Cc2nc3ccccc3[nH]2)c2nc3ccccc3[nH]2)c1 (stereo not given)	?	?	?	-101*
CCOP(=O)(Nc1ccc2c(c1)C(=NNC(N)=S)c1ccccc1-2)OCC	-20%	35µM*	?	30
Cc1ccc(-n2c(=O)c3c(cnn3C)n(CC(=O)Nc3cc(C)ccc3C)c2=O)cc1	-20%[46.1 µM]	0%	3%[46.1 µM]	5
COc1cccc2[nH]c(-c3ccccn3)nc12	·	·	·	2
COc1ccc2c(c1)c(=O)c(C(=O)c1ccc(C)cc1)cn2Cc1ccccc1F	?	-27%	11µM*	-69*
Cc1ccc(CNc2ncnc3sc(C(=O)N4CCCC(C(N)=O)C4)c(C)c23)o1 (stereo not given)	·	-20%	·	·
CCCN(CCC)c1ncnc2nc[nH]c12	·	-16%	·	-88*
CCN(CC)S(=O)(=O)c1cc(NC(=O)CSCc2c(C)noc2C)ccc1C	2.8µM*	-15%	?	-17
CCCCN(CCCNC(=O)c1cc(Nc2ccc(OC)c(OC)c2)nc2ccccc12)Cc1ccccc1	?	-10%	?	-18
SMILES	LASV entry inh	FMDV inh	MARV entry inh	HCMV inh
COc1ccccc1/C=C/CN1CCCC(CCC(=O)NCc2ccc(F)c(F)c2)C1 (stereo not given)	-16%[46.1 µM]	-9%	?	?
Cc1ccc(C)c(COC(=O)c2cc(S(=O)(=O)N3CCCCC3)ccc2N2CCOCC2)c1	7.1µM*	-27%	?	-8
Oc1ccc(/C=C/c2cc(O)cc(O)c2)cc1	7.3µM*	?	3.2µM*	64
Cc1nn(Cc2ccc(Cl)cc2)c(C)c1NC(=O)CSc1nc2c(c(C(F)(F)F)n1)CCc1ccccc1-2	-20%[14.3 µM]	-22%	12µM*	-30
COc1ccc(CCNC(=O)CC(c2ccccc2)c2cc(C)ccc2O)cc1OC (stereo not given)	·	18µM*	·	·
O=c1cc(-c2ccccc2)nc(SCc2nc(-c3ccccc3Cl)no2)[nH]1	16%[46.1 µM]	6%	·	0
COCc1[nH]nc2c1[C@@H](c1ccc(OC)cc1)C(C#N)=C(N)O2	·	·	5%	·
CN1C(=O)C(C)(C)c2cc(S(=O)(=O)NCc3ccc(C(=O)Nc4ccc(Cl)cc4)cc3)ccc21	?	32µM*	·	?
O=C(Nc1ccc2c(c1)CCC2)c1ccc(F)cc1	?	-3%	11µM*	51
O=C(COc1ccccc1)NCC(=O)N/N=C/c1cc(Br)ccc1OCc1ccccc1	?	0%	8.9µM*	13
